Assay outcomes (PubChem BioAssay)
Beta apoptosis: beta cell apoptosis inhibition | AID 435005 | actives 0.8% (n = 300,000) | INS-1E cytokine-induced death, ATP luminescence, 48 h; percent of positive-control rescue, neutral wells zero | protection from apoptosis, % (test concentration not listed);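 active means Every replicate reaches about 75%, or at least half do and their mean reaches it too, limit read from the data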;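 further: higher means more ATP so stronger rescue from cytokine killing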
697 NFkB inh: inhibitors of the PMA/ionomycin-induced NF-kB reporter in 697 B cells | 697 B-cell NF-kB luciferase reporter, 16 h | actives 0.33% (n = 330,000) | inhibition, % at 4 µM | AID 435022; in the data active means inhibition above about 35%
Gli-Sufu block: blocks Gli-Sufu signaling in a luciferase reporter | Sufu-KO-LIGHT fibroblasts, Gli luciferase reporter luminescence | inhibition, % at 5 µM | actives 0.74% (n = 340,000) | AID 588413;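 active means inhibition above about 55%, limit read from the data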
Jurkat NFkB inh: inhibitors of the PMA/ionomycin-induced NF-kB reporter in Jurkat cells; actives 0.53% (n = 330,000); AID 435003; PMA/ionomycin-induced NF-kB luciferase reporter, luminescence; inhibition, % at 4 µM; in the data active means inhibition above about 50%
697 NFkB conf: lowers PMA/ionomycin-induced NF-kB signal in 697 B cells | shares compounds with 697 NFkB inh | actives 35% (n = 2,000) | AID 449746 | inhibition, % at 4 µM | 697 B-cell NF-kB luciferase, 16 h; in the data active means inhibition mostly above about 28%, no sharp cut-off; inactive means mostly below about 22%
Gli antag conf: confirmation of Gli-SUFU pathway antagonists | Sufu-KO-LIGHT cells, Gli luciferase reporter, luminescence | inhibition, % at 5 µM | actives 40% (n = 2,500) | shares compounds with Gli-Sufu block;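 active means mean inhibition at 5 µM reaching about 45%, limit read from the data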
Gli cytotox: cytotoxic in Gli-SUFU antagonist counter-screen. shares compounds with Gli-Sufu block. Sufu-KO-LIGHT cells cytotoxicity, ATP luminescence. cytotoxicity, % at 5 µM. actives 32% (n = 2,500);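 active means mean cytotoxicity at 5 µM above about 25%, limit read from the data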;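 further: cells exposed to compound overnight for roughly 16 to 18 hours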
Wnt3a cs: inhibits Wnt3a reporter, counter-screen for Gli-SUFU antagonists | Wnt-LIGHT cells, Wnt3a-driven luciferase reporter, luminescence | shares compounds with Gli-Sufu block | actives 20% (n = 2,500) | inhibition, % at 6.25 µM;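 active means mean inhibition above about 25%, limit read from the data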
Large screens that a line does not name were inactive (follow-up assays come after a bar, where shown); ! = not active in a repeat. This is a sample that favours compounds with a hit; in the whole collection about 1.8% have one here.

O=C(CSc1nc2ccccc2o1)NCC(=O)c1ccccc1	none
CCOC(=O)/C(=N\Nc1cccc(Cl)c1)Sc1nnc(-c2ccc(OC)cc2)n1C	none
CCCCn1c(SCC(=O)Nc2cc(C)on2)nc2cc(S(N)(=O)=O)ccc21	none
N#CCc1nc2c3c4c(sc3ncn2n1)CCCC4	none (no result: Beta apoptosis)
CCOC(=O)c1ccc(NC(=S)N(CCCN2CCN(C)CC2)Cc2cccs2)cc1	Gli-Sufu block 60 | Gli antag conf inactive | Gli cytotox 27 | Wnt3a cs inactive
Cc1ccc(-c2c[n+]3c(n2-c2ccccc2)SCC3)cc1	Beta apoptosis 106, 697 NFkB inh 39, Gli-Sufu block 84 | 697 NFkB conf 42 | Gli antag conf 83 | Gli cytotox inactive | Wnt3a cs 38
CC1=Nc2cccc3cccc(c23)N1C	Gli-Sufu block 70 | Gli antag conf 89 | Gli cytotox inactive | Wnt3a cs inactive
C=CCN(C(=O)Cn1nc(C)n2c(cc3cc(C)ccc32)c1=O)c1ccccc1	Gli-Sufu block 63 | Gli antag conf inactive | Gli cytotox inactive | Wnt3a cs inactive
c1ccc2c(N3CCCCCC3)nc(-c3ccncc3)nc2c1	none
COc1ccc(S(=O)(=O)Nc2cccc(F)c2C)cc1C(=O)N1CCOCC1	none (no result: Beta apoptosis)
Cc1ccc(-c2cn(-c3ccccc3)c3[n+]2CCCS3)cc1	Beta apoptosis 111, 697 NFkB inh 56!, Gli-Sufu block 83! | 697 NFkB conf 35 | Gli antag conf 87 | Gli cytotox 45 | Wnt3a cs 45
CCc1cc(=O)oc2cc(OCC(=O)NCCCn3ccnc3)ccc12	none
O=C(CCCCCCC(=O)Nc1ccccc1)NO	Gli-Sufu block 84 | 697 NFkB conf inactive | Gli antag conf 88 | Gli cytotox inactive | Wnt3a cs inactive
CCOC(=O)c1c(NC(=O)C[n+]2ccc(Cc3ccccc3)cc2)sc(C)c1C	Beta apoptosis 78 | Gli antag conf inactive | Gli cytotox inactive | Wnt3a cs inactive
COc1ccc(S(=O)(=O)Nc2ccc(F)cc2F)cc1C(=O)N1CCOCC1	Gli-Sufu block 60.9 | Gli antag conf inactive | Gli cytotox inactive | Wnt3a cs inactive
COc1ccc(C2=[N+](C)CCn3cccc32)c(OC)c1	Gli-Sufu block 70.5 | Gli antag conf 47.4 | Gli cytotox inactive | Wnt3a cs inactive
CCOc1ccccc1NC(=O)C(=O)N/N=C/c1cc(Br)ccc1O	Beta apoptosis 88.4, Gli-Sufu block 56.0 | Gli antag conf 63.3 | Gli cytotox 38.8 | Wnt3a cs 58.5
CCOC(=O)c1sc(NC(=O)c2cc(-c3ccccc3C)nc3ccccc23)c(C#N)c1C	697 NFkB inh 36, Gli-Sufu block 63 | 697 NFkB conf 40 | Gli antag conf 82 | Gli cytotox inactive | Wnt3a cs 74
O=c1nc(Nc2ccc(OCc3ccccc3)cc2)sc2ncccc12	none | 697 NFkB conf inactive
OC(CN1CCN(c2cccc(Cl)c2)CC1)c1ccc(F)cc1 (stereo not drawn)	Gli-Sufu block 69 | Gli antag conf inactive | Gli cytotox inactive | Wnt3a cs inactive
CC(C)(C)c1ccccc1NC(=O)c1ccc2c(c1)SC1=NS(=O)(=O)CCN12	none
COc1ccc(CCN2C(=O)CSC2c2ccc(OC)c(OC)c2)cc1OC (stereo not drawn)	none
Cc1cccc(N(CC(=O)NC2CCCCC2)C(=O)c2ccc(C)s2)c1	none
N=c1c2c(n(Cc3cccc(Cl)c3)c3c1CCC3)CCCC2	Beta apoptosis 94, 697 NFkB inh 43, Gli-Sufu block 81 | 697 NFkB conf 38 | Gli antag conf 83 | Gli cytotox 35 | Wnt3a cs 36
O=C(c1cccs1)N1CCN(c2cccc(Cl)c2)CC1	none
COc1ccc(C(=O)c2coc3ccc(OC(C)=O)cc23)cc1	none | 697 NFkB conf inactive
Cc1ccc(NC(=O)c2cc(=O)[nH]c3ccccc23)cc1	none
O=C(COc1ccc([N+](=O)[O-])cc1)NNC(=O)Nc1ccc([N+](=O)[O-])cc1	Gli-Sufu block 98 | Gli antag conf inactive | Gli cytotox inactive | Wnt3a cs inactive
c1ccc2sc(-c3ccc4c(c3)OCO4)nc2c1	none | 697 NFkB conf inactive
CCOc1ccc(S(=O)(=O)NCc2ccncc2)cc1NC(=O)c1ccccc1	697 NFkB inh 45, Gli-Sufu block 63 | 697 NFkB conf 84 | Gli antag conf 66 | Gli cytotox 28 | Wnt3a cs inactive
CCOC(=O)[C@H]1[C@H]2COc3ccc(Br)cc3[C@@H]2N2C(=O)c3ccc(C)cc3NC(=O)[C@@]12C	none
CCCCCCCN1C2=NCCCN2c2ccccc21	Gli-Sufu block 59 | Gli antag conf inactive | Gli cytotox inactive | Wnt3a cs inactive
O=C(c1ccc2c(=O)n(C3CCCC3)c(=S)[nH]c2c1)N1CCCCCC1	Gli-Sufu block 57 | Gli antag conf 51 | Gli cytotox 35 | Wnt3a cs inactive
O=[N+]([O-])c1ccc(/C=C/c2ccc3ccccc3n2)cc1	none | 697 NFkB conf inactive
CCN(CC)CCn1c(NCc2ccc(OC)cc2)nc2ccccc21	Gli-Sufu block 55.8 | Gli antag conf inactive | Gli cytotox inactive | Wnt3a cs inactive
COc1cccc(CNC(=O)CCNC(=O)c2ccco2)c1	none
Cc1ccc(C(=O)ONc2ccc(N=O)cc2)cc1	Gli-Sufu block 65.5 | Gli antag conf inactive | Gli cytotox inactive | Wnt3a cs inactive
Nc1nc2ccccc2n1C(=O)CCc1ccccc1	none
CC(=O)c1cc(C#N)c(NCc2cc(-c3ccccc3)no2)nc1C	none
N=c1c2c(n(Cc3ccc(Cl)cc3)c3c1CCC3)CCC2	697 NFkB inh 105, Gli-Sufu block 80 | 697 NFkB conf inactive | Gli antag conf 82 | Gli cytotox 25 | Wnt3a cs 48
CCCCC(=O)N(CCOC)c1nnc(-c2cccnc2)s1	none
O=C(Cn1ccc2cc(S(=O)(=O)N3CCCC3)ccc21)NCCc1ccccc1	Gli-Sufu block 57 | Gli antag conf inactive | Gli cytotox inactive | Wnt3a cs inactive
CCOC(=O)c1c(C)[nH]c(N=Nc2ccc(C)cc2)c1C	none | 697 NFkB conf inactive
CC(C)(C)c1ccc(C2CC2C(=O)N/N=C\c2ccc[nH]2)cc1 (stereo not drawn)	Beta apoptosis 109, Gli-Sufu block 88 | Gli antag conf 92 | Gli cytotox inactive | Wnt3a cs 43
CC1(C)CC(=O)c2c(noc2-c2ccccc2)C1	Gli-Sufu block 75.2 | Gli antag conf inactive | Gli cytotox 28.4 | Wnt3a cs inactive
